Test results: PubChem BioAssay (NCI)
The panel holds about 83,000 compounds, 20% with a hit somewhere; the sample as a whole holds those more often.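 Results are percent growth after 48 hours of single-concentration exposure. 100 means growth as in untreated cells, lower positive values show inhibition; negative values down to -100 show cell death.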 A number with no mark means an inactive call. Activity calls are given as the source filed them. How the source made its calls: active means growth percent below 10; inactive means the rest.

Columns and labels:
Test in all cases: NCI-60 one-dose screen, 48 h (100 = growth as untreated, 0 = no growth, -100 = all killed)
SK-MEL-2 melanoma = details: 10 µM unless noted
SN12C renal = details: 10 µM unless noted
UO-31 renal = details: 10 µM unless noted
TK-10 renal = details: 10 µM unless noted
ACHN renal = details: 10 µM unless noted
CAKI-1 renal = details: 10 µM unless noted
A498 renal = details: 10 µM unless noted
CCRF-CEM leukemia = details: 10 µM unless noted
MOLT-4 leukemia = details: 10 µM unless noted
SR leukemia = details: 10 µM unless noted
RPMI-8226 leukemia = details: 10 µM
OVCAR-8 ovarian = details: 10 µM unless noted
OVCAR-5 ovarian = details: 10 µM unless noted
OVCAR-4 ovarian = details: 10 µM unless noted
SK-OV-3 ovarian = details: 10 µM
IGROV1 ovarian = details: 10 µM unless noted
OVCAR-3 ovarian = details: 10 µM unless noted
HS 578T breast = details: 10 µM unless noted
NCI/ADR-RES ovarian = details: 10 µM unless noted

Row | Compound | growth (SK-MEL-2 melanoma) [%] | growth (SN12C renal) [%] | growth (UO-31 renal) [%] | growth (TK-10 renal) [%] | growth (ACHN renal) [%] | growth (CAKI-1 renal) [%] | growth (A498 renal) [%] | growth (CCRF-CEM leukemia) | growth (MOLT-4 leukemia) | growth (SR leukemia) | growth (RPMI-8226 leukemia) | growth (OVCAR-8 ovarian) [%] | growth (OVCAR-5 ovarian) [%] | growth (OVCAR-4 ovarian) [%] | growth (SK-OV-3 ovarian) [%] | growth (IGROV1 ovarian) [%] | growth (OVCAR-3 ovarian) [%] | growth (HS 578T breast) [%] | growth (NCI/ADR-RES ovarian) [%]
1 | CCN(C(=O)c1ccc2c3c(cccc13)C=C2)c1ccccc1 | 84.9 | 94.7 | 82.9 | 110 | 100 | 88.7 | 90.2 | 104% | 88.6% | 83.4% | 96.7% | 91.2 | 90.5 | 106 | 96 | 102 | 112 | 120 | 93.2
2 | COC(=O)[C@H]1CCCN1C(=O)[C@H]1CCCN1C(=O)[C@@H](Cc1c[nH]c2ccccc12)NC(=S)Nc1cc(C(F)(F)F)cc(C(F)(F)F)c1 | 93.2 | 43.2 | 41.1 | 78.4 | 44.3 | 28.5 | 56 | 36% | 21.2% | 14.4% | – | 66.8 | 76.4 | 44.6 | 77.2 | 22.7 | 48.3 | 12.3 | –
3 | Cc1nc2cc(Nc3nc(Nc4ccc(F)cc4)nc(-c4ccc(Cl)cc4)n3)ccc2n1Cc1ccccc1 | 83.6 | 77.1 | 44.5 | 112 | 71.6 | 90.4 | 70.3 | 3.88% (active) | 0.841% (active) | -19.4% (active) | 0.193% (active) | 62.8 | 92.3 | 58.6 | 92.9 | 48.7 | 57.3 | 75.4 | 59.1
4 | Clc1ccccc1Nc1ccc2nnc(-c3ccncc3)n2n1 | 100 | 87 | 89.5 | 76.8 | 96.6 | 86.1 | 72.8 | 79.1% | 89.6% | 38.6% | 96.2% | 101 | 106 | – | 121 | – | 110 | 99.6 | 105
5 | Cc1nn2c(-c3nc4ccc(Cl)cc4[nH]3)c(-c3ccc(F)cc3)nc2s1 | 105 | 106 | 86.9 | 97.1 | 102 | 94.8 | 76.8 | 72% | 72.6% | 72% | 77.6% | 87.7 | 98.5 | 115 | 107 | – | 110 | – | 96.4
6 | Clc1cccc(Cl)c1Nc1ccc2nnc(-c3ccncc3)n2n1 | 104 | 95.9 | 96.1 | 102 | 105 | 89.2 | 90.5 | 80.7% | 96.1% | 62.4% | 93.3% | 97.6 | 102 | – | 109 | 93.8 | 110 | 103 | –
7 | CCCCCCCCCCCCCCNc1nc(CO)ncc1-c1ccc(C(F)(F)F)cc1 | 94.6 | 102 | 79.1 | 98.9 | 102 | 93.8 | 86.4 | 93.6% | 99.6% | 102% | 93.9% | 99.5 | 103 | 112 | 91.7 | 104 | 103 | 93.2 | 100
8 | C=C(C)CCCC(C)CC#N (stereo not given) | 97.4 | 103 | 83.6 | 99 | 103 | 98.5 | 103 | – | 101% | 90.8% | – | 106 | 103 | 105 | 103 | 107 | 99.8 | 110 | 107
9 | COc1ccc(-c2nc3sc(C)nn3c2-c2nc3cc(C)c(C)cc3[nH]2)cc1 | 104 | 87.5 | 85.9 | 118 | 89.7 | 89.8 | 102 | 85.9% | 78.1% | 76.6% | 83.3% | 89.6 | 103 | 94.1 | 99.5 | 98.4 | 104 | – | 86.6
10 | Cn1c(=O)c2c(-c3ccccc3F)n(-c3ccc4c(c3)OCO4)cc2n(C)c1=O | 133 | 90.4 | 82.4 | 115 | 100 | 89.6 | 69.5 | – | 72.9% | 68.1% | 52.9% | 99.1 | 98.6 | 104 | 110 | 101 | 114 | 88.2 | 95.8
11 | COc1ccc(NC(=O)c2ccc3c(c2)nc(-c2ccc(Cl)cc2)n3-c2cc(C(C)(C)C)[nH]n2)cc1 | 92.7 | 86 | 62.4 | 75.8 | 90.1 | 61 | 62.2 | – | 55.1% | 79.7% | 90.2% | 89.3 | 100 | 72.7 | 114 | 88.7 | 94.5 | 62 | 80.1
12 | Cc1cc(=O)c2c(C)ccc(C)c2[nH]1 | 104 | 101 | 86.8 | 108 | 102 | 108 | 108 | 102% | 100% | 110% | 105% | 94.5 | 97.3 | 106 | 107 | 103 | 169 | 108 | 100
13 | COc1cccc(Nc2nc(NCCO)c3ccccc3n2)c1 | 103 | 81.6 | 74.4 | 106 | 79.7 | 70.6 | 43.8 | 22.4% | 48.1% | 47.1% | – | 81.9 | 101 | – | 102 | – | 61.5 | 62.4 | 63.9
14 | CC1(C)N=C(N)N=C(N)N1c1cccc(/C=C/C=C/c2cccc([N+](=O)[O-])c2)c1 | 67.2 | 83.6 | 81.5 | 50.9 | 95.6 | 96.9 | 65.2 | 35% | 45.5% | 37% | – | 84.1 | 44.7 | 65.3 | 83.3 | 35.3 | 30.1 | 95 | 108
15 | COc1ccc(-n2ncc3c4nc(OC)c(S(=O)(=O)c5ccccc5)cc4ccc32)cc1 | 65.9 | 93 | 76.4 | 88.2 | 44.2 | 88.7 | 43.3 | – | 98.4% | 85.9% | 95% | 52.7 | 91.3 | 45.5 | 55.8 | 92 | 77.2 | 43.5 | 73.4
16 | CCOC(=O)c1c(Cl)c2c(n1Cc1ccc(OC)cc1)-c1oncc1CCC2 | 103 | 57.6 | 66.2 | 84.8 | 73.9 | 56.1 | 65.5 | 62.2% | 72.1% | 23.7% | 52.4% | 81.5 | 90.1 | – | 105 | 84.4 | 102 | 67.4 | 80.6
